Reference: PubChem BioAssay (Tox21)
Records with an inconclusive call do not appear. Active and inactive are the calls of the source. Unless noted, calls follow the shape of the dose curve; as a rule, active = well fitted curve in the direction sought with a large enough effect in the repeat runs; inconclusive = weak or mixed curves; inactive = no such curve, though single readings can be large; an effect the other way counts as inactive or inconclusive.

Tests used:
[1] = qHTS assay for small molecule agonists of the p53 signaling pathway (AID 651631; calls by dose curve; also: nearly all actives have a fitted effect of over 15% in size)
Procedure, shortened: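 Readout was fluorescence from the LiveBLAzer FRET substrate, applied for 2 h at room temperature after 16 h compound exposure at 37 °C. Cells were the p53RE-bla HCT-116 line, with beta-lactamase driven by p53 response elements.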

[2] = qHTS assay for small molecules that induce genotoxicity in human embryonic kidney cells expressing luciferase-tagged ATAD5 (AID 651632); also: nearly all actives have a fitted effect of over 15% in size
Procedure, shortened: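 HEK293T cells carrying luciferase-tagged ATAD5 were given compound or DMSO vehicle and incubated 16 hr at 37C, 5% CO2. Luciferase activity was read after 30 min at room temperature with Amplite; a rise signals genotoxic stress.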

[3] = qHTS assay for small molecule agonists of the p53 signaling pathway - cell viability (AID 651633; calls by dose curve; also: series mostly up to about 83 µM; nearly all actives have a fitted effect of over 30% in size)
Procedure, shortened: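 Viability counter-read: CellTiter-Glo luminescence (30 min, room temperature) in the same p53RE-bla plates. These plates had been exposed to compounds for 16 h at 37 C.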

[4] = qHTS assay for small molecules that induce genotoxicity in human embryonic kidney cells expressing luciferase-tagged ATAD5 - cell viability (AID 651634; calls by dose curve; also: nearly all actives have a fitted effect of over 25% in size; also: potency is read from the fitted curve at half-maximal effect)
Procedure, shortened: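 HEK293T cells carrying luciferase-tagged ATAD5, 2,000 cells/well, exposed to compound for 15.5 hr at 37C. Viability read as live-cell protease activity by CellTiter-Fluor fluorescence after 30 min at 37C.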

[5] = qHTS assay for small molecule disruptors of the mitochondrial membrane potential (AID 720635); also: potency is read from the fitted curve at half-maximal effect
Procedure, shortened: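 Mitochondrial membrane potential tracked with Mito-MPS dye, red aggregates (ex 540/em 590 nm) against green monomers (ex 490/em 535 nm). Compound treatment 1 hr at 37C, dye 30 min in HepG2.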

[6] = qHTS assay to test for compound auto fluorescence at 590 nm (red) in HepG2 cells (AID 720674)
Procedure, shortened: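 Red autofluorescence (Ex/Em 540/590 nm, Rose Bengal sodium equivalents) was measured in HepG2 cells, 2,000 per well in MEM plus 10% FBS, plated overnight at 37 C. Readings were taken 1 hr after adding 23 nL compound or DMSO, at 37 C and 5% CO2.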

[7] = qHTS assay to test for compound auto fluorescence at 535 nm (green) in HepG2 cells (AID 720675)
[8] = qHTS assay to test for compound auto fluorescence at 460 nm (blue) in HEK293 cells (AID 720678)
Procedure, shortened: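 HEK293 cells (2,000/well, medium with 10% dialyzed FBS) attached 4-5 hr, then exposed to compound overnight at 37C, 5% CO2. Blue fluorescence read at 405/460 nm, with triamterene as reference fluorophore.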

[9] = qHTS assay to test for compound auto fluorescence at 590 nm (red) in HEK293 cells (AID 720679)
Procedure, shortened: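 HEK293 cells (2,000/well, 10% dialyzed FBS) attached 4-5 hr, then dosed with compound or DMSO and incubated overnight at 37C, 5% CO2. Red fluorescence read at 540/590 nm, Rose Bengal sodium as reference fluorophore.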

[10] = qHTS assay to test for compound auto fluorescence at 535 nm (green) in HEK293 cells (AID 720680)
[11] = qHTS assay to test for compound auto fluorescence at 460 nm (blue) in HEK293 cell free culture (AID 720681)
Procedure, shortened: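 Blue fluorescence (Ex 405/Em 460 nm, triamterene-equivalent) was read immediately after pin transfer of compound or DMSO into medium (DMEM, 10% FBS) without cells.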

[12] = qHTS assay to test for compound auto fluorescence at 535 nm (green) in HEK293 cell free culture (AID 720682)
Procedure, shortened: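 Compounds were pin-transferred into cell-free DMEM with 10% FBS, and green fluorescence was read at excitation 485 nm and emission 535 nm. Intensities were expressed as fluorescein-equivalent values.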

[13] = qHTS assay to test for compound auto fluorescence at 590 nm (red) in HEK293 cell free culture (AID 720683)
Procedure, shortened: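 Red-channel autofluorescence of compounds in culture medium (DMEM, 10% FBS), no cells, measured at 540/590 nm. Rose Bengal sodium is the reference fluorophore for equivalence.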

[14] = qHTS assay to test for compound auto fluorescence at 590 nm (red) in HepG2 cell free culture (AID 720684)
Procedure, shortened: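 Plate contents were MEM with 10% FBS plus test compound or DMSO, no cells. Fluorescence was recorded with 540 nm excitation and 590 nm emission.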

[15] = qHTS assay to test for compound auto fluorescence at 460 nm (blue) in HepG2 cell free culture (AID 720685)
Procedure, shortened: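 Compound (23 nL) or DMSO pinned into cell-free MEM with 10% FBS; blue fluorescence read at 405/460 nm excitation/emission, expressed as auto-fluorescence equivalency to triamterene.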

[16] = qHTS assay to test for compound auto fluorescence at 535 nm (green) in HepG2 cell free culture (AID 720686)
[17] = molecular target: Glucocorticoid receptor (Homo sapiens) (UniProt P04150); test: qHTS assay to identify small molecule agonists of the glucocorticoid receptor (GR) signaling pathway (AID 720691; active = well fitted activation curve with a large enough effect in the signal ratio in the repeat runs, not every such curve was filed as active; the % refers to the signal ratio)
Procedure, shortened: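 GR-bla HeLa cells carrying a GRE-driven beta-lactamase reporter, exposed to compounds for 18 h at 37 C. Reporter activation read as fluorescence after 2 h with LiveBLAzer B/G FRET substrate at room temperature.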

[18] = qHTS assay for small molecule disruptors of the mitochondrial membrane potential - cell viability (AID 720634; calls by dose curve;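 also: human HepG2 liver cancer cells; series mostly up to about 83 µM; nearly all actives have a fitted effect of over 20% in size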)
Procedure, shortened: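 HepG2 cells, 2,000 per well, attached overnight, then treated 1 hr at 37 C, 5% CO2. Viability read as ATP by CellTiter-Glo luminescence after 30 min at room temperature. Read in the same wells as the m-MPI membrane-potential dye assay.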

[19] = molecular target: Glucocorticoid receptor (Homo sapiens) (UniProt P04150); test: qHTS assay to identify small molecule antagonists of the glucocorticoid receptor (GR) signaling pathway (AID 720692; active = well fitted inhibition curve with a large enough effect in the signal ratio in the repeat runs, not every such curve was filed as active; the % refers to the signal ratio)
Procedure, shortened: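 GR-bla HeLa cells carrying a GRE-driven beta-lactamase reporter received compound after 4 h plating, then dexamethasone (5 nM final). After 18 h at 37C, the FRET substrate was loaded for 2 h at room temperature and fluorescence read.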

[20] = qHTS assay to test for compound auto fluorescence at 460 nm (blue) in HepG2 cells (AID 720687)
Procedure, shortened: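 Blue-channel autofluorescence (Ex/Em 405/460 nm, triamterene-equivalent) was measured after 1 hr compound exposure at 37 C, 5% CO2. Cells were HepG2, plated overnight at 37 C in MEM plus 10% FBS.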
% is scaled to controls: 0 for no effect and ±100 for the full control effect.

Chain of Glucocorticoid receptor (Homo sapiens) (P04150 whole entry, looked up): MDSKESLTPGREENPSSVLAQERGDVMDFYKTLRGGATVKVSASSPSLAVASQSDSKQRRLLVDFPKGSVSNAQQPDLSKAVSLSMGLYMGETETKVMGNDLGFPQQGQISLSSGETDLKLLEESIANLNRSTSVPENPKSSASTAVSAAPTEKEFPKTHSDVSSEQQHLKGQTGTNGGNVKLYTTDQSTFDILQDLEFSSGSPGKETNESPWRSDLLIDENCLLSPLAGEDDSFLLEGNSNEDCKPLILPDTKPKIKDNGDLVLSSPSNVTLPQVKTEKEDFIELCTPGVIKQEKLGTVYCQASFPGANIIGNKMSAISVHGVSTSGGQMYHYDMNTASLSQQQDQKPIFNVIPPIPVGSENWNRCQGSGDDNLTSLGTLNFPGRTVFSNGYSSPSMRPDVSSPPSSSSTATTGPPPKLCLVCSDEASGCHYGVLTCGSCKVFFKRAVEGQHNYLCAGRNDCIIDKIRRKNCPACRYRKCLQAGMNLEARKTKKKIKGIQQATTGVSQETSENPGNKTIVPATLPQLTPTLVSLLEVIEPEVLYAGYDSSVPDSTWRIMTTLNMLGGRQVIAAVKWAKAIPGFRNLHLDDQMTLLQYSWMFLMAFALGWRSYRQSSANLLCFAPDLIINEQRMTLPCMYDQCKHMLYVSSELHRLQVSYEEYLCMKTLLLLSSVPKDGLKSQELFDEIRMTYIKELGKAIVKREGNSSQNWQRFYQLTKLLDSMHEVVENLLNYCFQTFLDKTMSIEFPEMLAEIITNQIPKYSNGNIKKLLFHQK

CCCOC(=O)c1ccc(N)cc1
inactive: Potency [1] | Potency [2] | Potency [3] | Potency [4] | Potency [5] | outcome [6] | outcome [7] | Potency [8] | outcome [9] | outcome [10] | Potency [11] | outcome [12] | outcome [13] | outcome [14] | Potency [15] | outcome [16] | Potency [17]

C/C=C(\C)C(=O)OCCC(C)CCC=C(C)C (configuration not stated)
inactive: Potency [1] | Potency [2] | Potency [3] | Potency [4] | Potency [18] | outcome [6] | outcome [7] | Potency [8] | outcome [9] | Potency [11] | outcome [12] | outcome [13] | outcome [14] | Potency [15] | Potency [17] | Potency [19]

Cc1ccnc2ccccc12
active: Potency [5] 19.3 µM
inactive: Potency [1] | Potency [2] | Potency [3] | Potency [4] | outcome [7] | Potency [8] | outcome [9] | outcome [10] | Potency [11] | outcome [12] | outcome [13] | outcome [14] | Potency [15] | outcome [16] | Potency [20] | Potency [17] | Potency [19]

CCN(CC)CCNC(=O)c1ccc(NC(C)=O)cc1
inactive: Potency [1] | Potency [2] | Potency [3] | Potency [4] | Potency [5] | outcome [6] | outcome [7] | Potency [8] | outcome [9] | outcome [10] | Potency [11] | outcome [12] | outcome [13] | outcome [14] | Potency [15] | outcome [16] | Potency [17] | Potency [19]

CCOC(=O)C(C)Oc1ccc(Oc2nc3ccc(Cl)cc3o2)cc1 (configuration not stated)
inactive: Potency [1] | Potency [2] | Potency [3] | Potency [4] | Potency [18] | outcome [7] | Potency [8] | outcome [9] | outcome [10] | Potency [11] | outcome [12] | outcome [13] | outcome [14] | Potency [15] | outcome [16] | Potency [17]

Cc1nc2ccccc2s1
inactive: Potency [1] | Potency [2] | Potency [3] | Potency [4] | Potency [5] | outcome [6] | outcome [7] | Potency [8] | outcome [9] | outcome [10] | Potency [11] | outcome [12] | outcome [13] | outcome [14] | Potency [15] | outcome [16] | Potency [20] | Potency [17] | Potency [19]

CCCCCCCCCCCC[N+](C)(C)CCCS(=O)(=O)[O-]
inactive: Potency [1] | Potency [2] | Potency [3] | Potency [4] | Potency [18] | outcome [6] | outcome [7] | Potency [8] | outcome [9] | Potency [11] | outcome [12] | outcome [13] | outcome [14] | Potency [15] | outcome [16] | Potency [20] | Potency [17]

CO[C@H]1C=CO[C@@]2(C)Oc3c(C)c(O)c4c(O)c(c5c(c4c3C2=O)=NC2(CCN(CC(C)C)CC2)N=5)NC(=O)/C(C)=C\C=C/[C@H](C)[C@H](O)[C@@H](C)[C@@H](O)[C@@H](C)[C@H](OC(C)=O)[C@@H]1C
inactive: Potency [1] | Potency [2] | Potency [3] | Potency [18] | outcome [6] | outcome [7] | Potency [8] | outcome [9] | outcome [10] | Potency [11] | outcome [12] | outcome [13] | outcome [14] | Potency [15] | outcome [16] | Potency [17]
active: Potency [4] 53.3 µM

CCC(C)(C)C1CCC(O)CC1 (configuration not stated)
inactive: Potency [1] | Potency [2] | Potency [3] | Potency [4] | outcome [6] | outcome [7] | Potency [8] | outcome [9] | outcome [10] | Potency [11] | outcome [12] | outcome [13] | outcome [14] | Potency [15]

C=CC(C)=CCC=C(C)C
inactive: Potency [1] | Potency [2] | Potency [3] | Potency [4] | Potency [18] | outcome [6] | outcome [7] | Potency [8] | outcome [9] | outcome [10] | Potency [11] | outcome [12] | outcome [13] | outcome [14] | Potency [15] | Potency [20]

COc1ccc(C(=O)c2cccc(O)c2)c(OC)c1
active: Potency [5] 30.6 µM
inactive: Potency [1] | Potency [2] | Potency [3] | Potency [18] | outcome [7] | Potency [8] | outcome [9] | outcome [10] | Potency [11] | outcome [12] | outcome [13] | outcome [14] | Potency [15] | outcome [16] | Potency [20] | Potency [17]

OCCSc1ccccc1
inactive: Potency [1] | Potency [2] | Potency [3] | Potency [18] | Potency [5] | outcome [7] | Potency [8] | outcome [9] | outcome [10] | Potency [11] | outcome [12] | outcome [13] | outcome [14] | Potency [15] | outcome [16] | Potency [20] | Potency [17] | Potency [19]

CC(C)OCC1CO1 (configuration not stated)
inactive: Potency [1] | Potency [2] | Potency [3] | Potency [4] | outcome [7] | Potency [8] | outcome [9] | Potency [11] | outcome [12] | outcome [13] | outcome [14] | Potency [15] | outcome [16] | Potency [20] | Potency [17] | Potency [19]

CC(=O)CC(c1ccc([N+](=O)[O-])cc1)c1c(O)c2ccccc2oc1=O (configuration not stated)
inactive: Potency [1] | Potency [2] | Potency [3] | Potency [18] | fluorescence, relative to Rose Bengal [6] -0.182% [at 18.6 µM] | fluorescence, % of fluorescein control [7] 0.0036% [at 18.6 µM] | fluorescence, % of triamterene [8] -0.0105% [at 18.6 µM] | fluorescence, % of fluorescent control [9] 0.088% [at 18.6 µM] | fluorescence, % of fluorescent control [11] -0.0081% [at 18.6 µM] | activity change [12] 0.0438% [at 18.6 µM] | fluorescence, % of fluorescent control [13] -0.0043% [at 18.6 µM] | fluorescence, % of Rose Bengal [14] 0.571% [at 18.6 µM] | fluorescence, % of fluorescent control [15] -0.0473% [at 18.6 µM] | fluorescence, % of fluorescein control [16] 0.0092% [at 18.6 µM]
active: Potency [5] 7.17 µM

CCCCCCCCCCCC[N+](C)(C)CC(=O)[O-]
inactive: Potency [1] | Potency [2] | Potency [3] | Potency [18] | Potency [5] | outcome [6] | outcome [7] | Potency [8] | outcome [9] | outcome [10] | Potency [11] | outcome [12] | outcome [13] | outcome [14] | Potency [15] | outcome [16] | Potency [20] | Potency [17]
